Screens as filed in PubChem BioAssay.
Compounds with a hit are over-represented: about 9.4% of the library has one in this group of screens.
ELG1 repair inh – ELG1-dependent DNA repair inhibition | Potency, µM (highest dose often 46.1 µM), usual class: inhibitors | AID 504467 | HEK293T ELG1-luciferase reporter, luminescence, 16 h; DNA damage induced by 5-fluorouridine | 330,000 tested, 2.3% active; further: nearly all actives have a fitted effect of over 55% in size
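Luminescence from the luciferase reporter, measured 30 min after ONE-Glo reagent at room temperature, was the read-out. Beforehand, 2,000 cells per well were exposed for 16 hr at 37 °C to 5-fluorouridine together with compound or vehicle.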
SMN2 splice up – enhancers of SMN2 splice variant expression; HEK293 SMN2-luciferase splicing reporter, luminescence, 30-36 h; 210,000 tested, 2.8% active; Potency, µM (top dose mostly 46.1 µM), actives largely listed as activators; AID 1458; further: nearly all actives have a fitted effect of over 55% in size
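HEK293 cells carry an SMN2 […]–luciferase reporter in which exon 7 inclusion puts luciferase in frame. Cells were plated 10-12 h before compound addition, then incubated 30-36 h at 37C. ONE-Glo luminescence was read; sodium butyrate at 4.5 mM final served as control.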
FLuc counter – firefly luciferase modulation, counter-screen for miR-21 project; P08659; purified FLuc, Km substrates, luminescence inhibition; Potency, µM (titrated, usually from 57.5 µM), usual class: inhibitors; 360,000 tested, 6.9% active; AID 588342; further: nearly all actives have a fitted effect of over 55% in size
Target sequence (P08659 whole entry, looked up): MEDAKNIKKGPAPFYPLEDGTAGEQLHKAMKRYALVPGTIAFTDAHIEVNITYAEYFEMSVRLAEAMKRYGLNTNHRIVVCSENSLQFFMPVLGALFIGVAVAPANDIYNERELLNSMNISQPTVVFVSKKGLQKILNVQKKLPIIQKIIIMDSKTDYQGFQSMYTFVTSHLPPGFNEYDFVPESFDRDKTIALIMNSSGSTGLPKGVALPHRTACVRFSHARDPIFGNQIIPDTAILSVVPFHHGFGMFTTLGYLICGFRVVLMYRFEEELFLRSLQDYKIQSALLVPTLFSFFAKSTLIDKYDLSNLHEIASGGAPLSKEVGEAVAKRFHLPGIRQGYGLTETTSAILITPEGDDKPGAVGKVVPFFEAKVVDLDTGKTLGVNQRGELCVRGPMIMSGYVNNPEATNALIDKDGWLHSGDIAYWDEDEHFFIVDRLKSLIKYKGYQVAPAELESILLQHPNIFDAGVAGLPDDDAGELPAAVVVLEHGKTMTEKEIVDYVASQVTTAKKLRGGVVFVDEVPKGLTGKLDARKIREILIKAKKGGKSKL
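Biochemical qHTS of compounds, final roughly 60 µM downward over six points, against 10 nM purified firefly luciferase using Km concentrations of substrates (10 uM D-luciferin, 10 uM ATP) in Tris acetate pH 7.5 buffer; luminescence output.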
Rab9 promoter act – activators of Rab9 promoter; Huh7 Rab9 promoter-luciferase reporter, luminescence, 24 h; Potency, µM (doses to about 9.22 µM), usual class: activators; 320,000 tested, 2.8% active; further: nearly all actives have a fitted effect of over 60% in size
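Luminescence from Amplite-detected luciferase (10 minutes, ambient) reports Rab9 promoter activation. Before that, stable Rab9-luciferase Huh7 cells (1500/well, reduced-serum OP-MEM I plus 10% FBS) were exposed to compound for 24 hours at 37C.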
ELG1 genotox – induces genotoxicity in HEK293T cells with luciferase-tagged ELG1. Potency, µM (series often up to 46 µM), actives largely listed as activators. 330,000 tested, 1.3% active. HEK293T ELG1-luciferase reporter, luminescence, 16 h. AID 504466; further: nearly all actives have a fitted effect of over 60% in size
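Genotoxic stress is detected as increased luminescence from luciferase-tagged ELG1 in HEK293T cells, measured with ONE-Glo after a 16 hr treatment at 37 °C.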
NPC1 promoter act – NPC1 promoter activation; Potency, µM (series often up to 9.22 µM), usual class: activators; AID 485313; 320,000 tested, 2.4% active; Huh7 NPC1 promoter luciferase reporter, 24 h; further: nearly all actives have a fitted effect of over 60% in size
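Stably transfected Huh7 (NPC1 promoter→luciferase), 1500 cells/well in Opti-MEM + 10% FBS, 2 h settle, then compound 24 h at 37 °C. Luminescence after 10 min with Amplite reagent.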
Of the large screens only hits and unclear results are named; the others gave an inactive call. The call rests on the fitted dose curve; in most records, active means well fitted curve in the direction sought with a large enough effect; inconclusive means small, poorly fitted or top-dose-only effect, or another doubt; inactive means no such curve, though single readings can be large; an effect the other way counts as inactive or inconclusive.

Cc1ccc(NC(=O)C2CCCN(C(=O)c3cnn(-c4ccccc4)c3-n3cccc3)C2)cc1 (stereo not given)	none (no result: ELG1 repair inh, Rab9 promoter act, ELG1 genotox, NPC1 promoter act)
CCOc1ccc2nc(SCC(=O)N3CCCCCC3)c(C#N)cc2c1	none
CC(C)CCNC(=O)Nc1ccc2c(c1)N(Cc1ccccc1)C(=O)c1ccccc1S2	none (no result: ELG1 repair inh, Rab9 promoter act, ELG1 genotox, NPC1 promoter act)
COc1cc(OC)c(NC(=O)c2c(C)oc3nc(C)nc(N4CCOCC4)c23)cc1Cl	none (no result: ELG1 repair inh, SMN2 splice up, Rab9 promoter act, ELG1 genotox, NPC1 promoter act)
O=C(COc1ccc(Cl)cc1)Nc1ccc2[nH]ncc2c1	none (no result: SMN2 splice up)
CCc1ccc(C(=O)c2cn(CC(=O)NCc3ccc(C)cc3)c3nc(C)ccc3c2=O)cc1	none (no result: ELG1 repair inh, SMN2 splice up, Rab9 promoter act, ELG1 genotox, NPC1 promoter act)
NC(=O)c1c(NC(=O)c2noc3c2CCCC3)sc2c1CCCC2	SMN2 splice up 14µM, FLuc counter inconclusive (no result: ELG1 repair inh, Rab9 promoter act, ELG1 genotox, NPC1 promoter act)
NC1=NC2C(N=C(Br)N2[C@@H]2O[C@H]3COP(=O)(O)O[C@@H]3[C@@H]2O)C(=O)N1 (stereo not given in full)	none (no result: ELG1 repair inh, FLuc counter, Rab9 promoter act, ELG1 genotox, NPC1 promoter act)
Cc1nc2cc(NC(=O)c3ccc(S(=O)(=O)N(C)c4ccccc4)cc3)ccc2o1	FLuc counter 16.9µM (no result: SMN2 splice up)
NC(=O)c1c(NC(=O)c2ccc(F)cc2)sc2c1CCC2	ELG1 repair inh inconclusive, FLuc counter 4.3µM, Rab9 promoter act 1.8µM, ELG1 genotox inconclusive, NPC1 promoter act 1.8µM (no result: SMN2 splice up)
CN(/N=C/c1ccc2c(c1)OCO2)c1ccccc1	ELG1 repair inh inconclusive, SMN2 splice up 20µM, FLuc counter 6.75µM, Rab9 promoter act 2.82µM, ELG1 genotox inconclusive, NPC1 promoter act 3.98µM
COc1ccc(Cl)cc1NC(=O)CN1CCC(n2nnc3cc(C)ccc32)CC1	ELG1 repair inh 21µM
CCOC(=O)c1cnc2cc(C(F)(F)F)ccc2c1Nc1ccc(F)cc1F	none (no result: ELG1 repair inh, Rab9 promoter act, ELG1 genotox, NPC1 promoter act)
Cc1nc(C)c(-c2csc(NCc3ccco3)n2)s1	ELG1 repair inh inconclusive, SMN2 splice up inconclusive, FLuc counter 15µM, Rab9 promoter act inconclusive, ELG1 genotox 13µM
Nc1ccc(C(=O)OCC(=O)c2cccc([N+](=O)[O-])c2)cc1	FLuc counter 24µM
CCCCC(=O)OCc1nc(N)nc(Nc2ccccc2C)n1	ELG1 repair inh inconclusive, FLuc counter 19µM, ELG1 genotox inconclusive
COc1ccc2c(c1)c1c(c(=O)n(Cc3ccccc3)c(=O)n1CC(=O)NCc1ccc(C)cc1)n2C	none (no result: ELG1 repair inh, SMN2 splice up, Rab9 promoter act, ELG1 genotox, NPC1 promoter act)
COC(=O)c1sccc1S(=O)(=O)N1CCN(c2cccc(C)c2)C(C)C1 (stereo not given)	none (no result: ELG1 repair inh, SMN2 splice up, Rab9 promoter act, ELG1 genotox, NPC1 promoter act)
CCOC(=O)N1CCC(NC(=O)c2ccc3c(c2)N(Cc2cc(C)ccc2C)C(=O)c2ccccc2S3(=O)=O)CC1	none (no result: ELG1 repair inh, Rab9 promoter act, ELG1 genotox, NPC1 promoter act)
Cc1nc(N2CCOCC2)c2nc(-c3ccccc3)n(CCCN3CCCCC3C)c2n1 (stereo not given)	none (no result: ELG1 repair inh, FLuc counter, Rab9 promoter act, ELG1 genotox, NPC1 promoter act)
Nc1c(C(=O)NC2CCCC2)c2nc3ccccc3nc2n1N	FLuc counter 17µM (no result: SMN2 splice up)
CCC(=O)NCCc1nc2cc(NC(=O)c3ccc(Cl)cc3)ccc2n1C	ELG1 repair inh inconclusive, FLuc counter 10.7µM, Rab9 promoter act 0.631µM, ELG1 genotox inconclusive, NPC1 promoter act 1.78µM (no result: SMN2 splice up)
COCCn1cnc2c(c1=O)c1nc3ccccc3nc1n2/N=C/c1ccc(OC)c(OC)c1	ELG1 repair inh 5.8µM (no result: SMN2 splice up)
CCCn1cc(SCC(=O)Nc2cc(C)on2)c2ccccc21	none (no result: SMN2 splice up)
C=CCOC(=O)C(C#N)c1nc2ccccc2nc1N1CCN(c2ccccc2OC)CC1 (stereo not given)	ELG1 repair inh 13µM
CC(/C=C/c1ccccc1)=N\NC(=O)CSc1ccccn1	FLuc counter inconclusive
COc1cc(-c2nnn(CC(=O)Nc3ccc(OC(F)(F)F)cc3)n2)cc(OC)c1OC	none (no result: ELG1 repair inh, Rab9 promoter act, ELG1 genotox, NPC1 promoter act)
COCC(C)OC(=O)C(C#N)c1nc2ccccc2nc1N1CCN(Cc2ccccc2)CC1 (stereo not given)	ELG1 repair inh 21µM
